HepG2 viability – HepG2 cytotoxicity, counter-screen for TGF-b inhibitors; HepG2 CAGA-GFP viability, ATP luminescence, 18 h; Potency, µM (titrated, usually from 46.1 µM), for the others: at the top dose activity change, negative = cytotoxicity, usual class: cytotoxic; 410,000 tested, 0.76% active; further: potency means the concentration at half of the fitted maximal effect
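HepG2 CAGA-GFP cells (1000/well, DMEM with 1% FBS) received compound, then TGF-beta at 500 pg/mL final, and were incubated 18 hours at 37 degrees C. Viability was read by CellTiter-Glo luminescence. Media-only wells were set as complete cell-killing and DMSO as no toxicity.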
TDP1 inh – inhibitors of human tyrosyl-DNA phosphodiesterase TDP1; 350,000 tested, 0.28% active; AID 485290; Q9NUW8; Potency, µM (top dose mostly 130 µM), without a hit: at the top dose activity change, negative = inhibition, most hits filed as inhibitors; recombinant TDP1, AlphaScreen DNA substrate cleavage; further: potency means the concentration at half of the fitted maximal effect; on the % scale 0 is the no-effect control and ±100 the full control effect; nearly all actives have a fitted effect of over 40% in size
Target sequence (Q9NUW8 whole entry, looked up): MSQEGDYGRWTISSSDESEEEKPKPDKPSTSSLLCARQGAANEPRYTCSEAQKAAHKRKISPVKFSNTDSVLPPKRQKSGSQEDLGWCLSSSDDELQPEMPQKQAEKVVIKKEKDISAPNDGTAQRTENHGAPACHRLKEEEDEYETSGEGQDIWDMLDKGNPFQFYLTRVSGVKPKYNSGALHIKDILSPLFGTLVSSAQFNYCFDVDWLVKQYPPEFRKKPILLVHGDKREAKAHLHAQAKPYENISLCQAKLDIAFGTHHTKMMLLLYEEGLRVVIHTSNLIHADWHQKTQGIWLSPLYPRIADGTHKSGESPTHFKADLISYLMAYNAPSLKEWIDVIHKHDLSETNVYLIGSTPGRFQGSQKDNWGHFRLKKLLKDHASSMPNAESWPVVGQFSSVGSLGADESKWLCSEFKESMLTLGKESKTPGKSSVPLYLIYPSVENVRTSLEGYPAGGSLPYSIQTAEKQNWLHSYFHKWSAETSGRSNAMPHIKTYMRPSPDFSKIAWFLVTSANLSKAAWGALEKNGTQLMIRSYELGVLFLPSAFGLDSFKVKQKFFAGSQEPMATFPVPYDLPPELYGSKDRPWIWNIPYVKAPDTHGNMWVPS
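Recombinant E. coli-expressed Tdp1 (1 nM) preincubated with compound 15 min at RT, then 5'-biotin/3'-phosphotyrosine-FITC DNA substrate (15 nM) added for 5 min. AlphaScreen beads (10 ug/ml) added, 10 min RT; tyrosine-FITC cleavage read as signal loss.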
TGFb inhibitor – TGF-b pathway inhibition; HepG2 CAGA-GFP TGF-b/SMAD3 reporter, GFP fluorescence, 18 h; TGF-beta stimulated, 500 pg/mL final; Potency, µM (top dose mostly 46.1 µM), for the others: at the highest dose activity, negative = inhibition, hits mostly inhibitors; 410,000 tested, 1.2% active; further: potency means the concentration at half of the fitted maximal effect; on the % scale 0 is the no-effect control and ±100 the full control effect; nearly all actives have a fitted effect of over 65% in size
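HEPG2 CAGA-GFP reporter cells (1000/well, DMEM with 1% FBS) received compounds, then recombinant TGF-beta at 500 pg/mL final for 18 hours at 37 degrees C. Per-cell GFP summed per well was normalised to unstimulated and stimulated DMSO controls before curve fitting.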
DT40 TDP1 no CPT – qHTS for Inhibitors of human tyrosyl-DNA phosphodiesterase 1 (TDP1): qHTS in cells in absence of CPT; AID 686978, 2013; Potency, µM (doses to about 46.2 µM), inactives show top-dose activity change, negative = growth inhibition, most hits filed as inhibitors; 420,000 tested, 15% active; DT40 Tdp1-/- hTDP1 cells, no CPT, ATP luminescence, 48 h; further: potency means the concentration at half of the fitted maximal effect; on the % scale 0 is the no-effect control and ±100 the full control effect; nearly all actives have a fitted effect of over 55% in size
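Chicken DT40 Tdp1-/- cells complemented with human TDP1, screened without camptothecin (DMSO vehicle only), 400 cells/well. Compounds pin-transferred, cells incubated at 37 °C for at least 48 hr. Growth read as ATP-dependent luminescence (CellTiter-Glo, 30 min at RT).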
DT40 TDP1 CPT – DT40-hTDP1 cell growth loss with CPT; Potency, µM (top dose mostly 46.2 µM), inactives show at the top dose activity change, negative = growth inhibition, hits mostly inhibitors; chicken DT40 Tdp1-/-;hTDP1 cells + 20 nM CPT, ATP luminescence, 48 h; AID 686979; 420,000 tested, 12% active; further: potency means the concentration at half of the fitted maximal effect; on the % scale 0 is the no-effect control and ±100 the full control effect; nearly all actives have a fitted effect of over 55% in size
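Cell growth measured by CellTiter-Glo luminescence after a minimum 48 h, 37 C compound exposure with 20 nM CPT in Tdp1-knockout DT40 cells stably expressing hTDP1, seeded 400/well; qHTS titration format.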
IL-1B inflam inh – inflammasome signaling inhibition, IL-1 beta readout | 360,000 tested, 4.7% active | AID 743279 | activity change, % at 57.5 µM | THP-1 LPS/ATP IL-1B secretion, AlphaLISA, 16 h; hits give low values; in the data active means activity change below about -50%; inconclusive means mostly about -30% to -49%; further: on the % scale 0 is the no-effect control and ±100 the full control effect
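Secreted IL-1B measured by AlphaLISA bead assay after 16 h compound exposure of THP-1 cells; compounds (final up to 57.5 uM) added 1 h before LPS (250 ng/mL) and ATP (1.25 mM) stimulation; lower signal means less secretion.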
Active calls of the source: *; ? = inconclusive; . = no result shown; [ ] = remark or other dose. The list is not random: actives were taken first. Their share in the collection is about 19%. Unless noted, the call rests on the fitted dose curve; in most records, active means well fitted curve in the direction sought with a large enough effect; inconclusive means small, poorly fitted or top-dose-only effect, or another doubt; inactive means no such curve, though single readings can be large; an effect the other way counts as inactive or inconclusive.

SMILES | HepG2 viability | TDP1 inh | TGFb inhibitor | DT40 TDP1 no CPT | DT40 TDP1 CPT | IL-1B inflam inh
Cc1ccc([C@H]2C[C@@H](O)[C@H](n3cc(COC(=O)c4ccccc4)nn3)CN2C(=O)c2cccs2)cc1 | -10% | . | -3% | 26µM* | ? | 16
Cc1ccc(CNS(=O)(=O)c2cnc(N)nc2)cc1 | -1% | 8% | -2% | 3% | -1% | .
Cc1ccc(NC(=O)Cn2cnc3cc([N+](=O)[O-])ccc3c2=O)cc1 | 18% | 6% | -11% | -13% | -18% | 1
COc1ccc(OC)c(NC(=O)C2CCCN2C(=O)C2CCC(C)CC2)c1 (stereo not drawn) | -36% | 4% | -16% | 13µM* | ? | 55
CCN(CC(=O)Nc1c(F)cccc1F)C(=O)CCc1nc2cc(S(=O)(=O)N3CCOCC3)ccc2n1C | -3% | -13%[0.505 µM] | ? | -3% | -24% | -3
Cc1cccc(CN2C[C@H](Sc3ccccn3)C[C@H]2C(=O)Nc2ccc3sc(C)nc3c2)c1 | . | . | . | -20% | 1%[9.04 µM] | .
CC(=O)Nc1ccc(NC(=O)Cn2cnc(S(=O)(=O)N3CCOCC3)c2)cc1 | 1% | 5% | 2% | 16% | -11% | -6
CCOC(=O)c1ccccc1NC(=O)Cn1c(=O)n(-c2ccc(CC)cc2)c(=O)c2c(C)c(C(=O)N(C)C)sc21 | 0% | 2% | 5% | 12µM* | 8.2µM* | .
CCC(C(=O)Nc1cc(F)ccc1F)n1nc(-c2cc(C)ccc2C)ccc1=O (stereo not drawn) | -57% | 5% | ? | ? | ? | .
CCc1nc(NC(C)(C)C)c2cnn(-c3ccccc3)c2n1 | -59% | 3% | ? | 18µM* | ? | 2
CCOc1ccccc1N=Nc1c(C)[nH]n(C(N)=S)c1=O | -15% | . | -13% | 15µM* | ? | 12
CCCCN1CC[C@H]2C=CC[C@@H](C(=O)NC3CCCCC3)[C@H]2C1=O | 23% | . | 21% | ? | ? | .
CCC(=O)c1ccc(OCC(=O)Nc2cccc(S(=O)(=O)N3CCCCCC3)c2)cc1 | -29% | -10% | -30% | 5.2µM* | 7.3µM* | 4
COc1ccc(-n2cnnc2SCC(=O)N2CCN(c3ccccc3)CC2)cc1 | 30% | 6% | 21% | ? | -20% | -10
CCNC(=O)c1ccc(C23CC4CC(CC(C4)C2)C3)o1 | -9% | -5% | -3% | 15µM* | ? | 14
CC(C)OCCCNC(=O)c1cc2c(-c3ccc(Cl)cc3)nn(C)c2s1 | -18% | -2% | -25% | 21µM* | ? | .
COc1ccccc1-c1cc(C(=O)Nc2cc(C)nn2-c2ccccc2)no1 | -44% | . | -6% | 26µM* | 18µM* | 33
COc1ccc(-c2nc(-c3ccncc3)no2)c(OC)c1 | -1% | 1% | 4% | ? | -28% | -5
c1ccc(-c2nc(NCC3CCCO3)c3ccccc3n2)nc1 (stereo not drawn) | -25% | 8% | -16% | 4.6µM* | 5.2µM* | 53
Cc1cccc(C(=O)N2CCN(c3ccc([N+](=O)[O-])c(NCc4ccco4)c3)CC2)c1 | -1% | 10% | ? | 21µM* | ? | -8
COC(=O)c1cccc(NC2=NS(=O)(=O)c3ccccc32)c1 | -42% | 5% | ? | ? | ? | .

Source: PubChem
